# Source: the supplement of paper PMC9694430
# Values joined by “and” are separate entries in the source; they are usually repeats but may differ in a detail not shown here. Equal values may be shown once. Where a name gives a salt, the structure may show the parent alone.
# System: LOC_OS03G27990-cb004
# Test: thermal shift delta Tm vs DMSO control; higher = stronger stabilization (binding)
# Conditions: 12.5 µM; protein concentration 2 µM
# Method in brief: (§1)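 Rice kinase domain constructs, made in E. coli and purified, were placed in 96-well plates at 2 μM in 19.5 μl of 100 mM potassium phosphate pH 7.5, 150 mM NaCl, 10% glycerol and 5 × SYPRO Orange, with compound in DMSO. A temperature ramp from 25°C to 95°C at 0.05°C/s was used for differential scanning fluorimetry. The melting temperature shift is a triplicate mean compared with DMSO-only protein, derived from Boltzmann fits.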
# 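Further: purified Escherichia coli-expressed rice kinase domain construct.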
row,Structure (SMILES),thermal shift delta Tm
1,Cc1cnc(-c2cnc(NCCNc3ccc(C#N)cn3)nc2-c2ccc(Cl)cc2Cl)[nH]1,0.17 °C and 0.28 °C
2,CCN(CC)CCCCNc1ncc2cc(-c3cc(OC)cc(OC)c3)c(NC(=O)NC(C)(C)C)nc2n1,0.5 °C
3,Cn1cc(-c2ccc3nnc(C(F)(F)c4ccc5ncccc5c4)n3n2)cn1,-0.02 °C
4,O=C(c1ccc(/C=C/c2n[nH]c3ccccc23)cc1)N1CCNCC1,6 °C
5,CN(C)C[C@@H]1CCn2cc(c3ccccc32)C2=C(C(=O)NC2=O)c2cn(c3ccccc23)CCO1,0.5 °C
6,CC1=C(C(=O)Nc2ccc3[nH]ncc3c2)C(c2ccc(F)cc2)NC(=O)N1 (stereo unspecified),0.46 °C
7,CCc1cc(Nc2nccc(-c3c(-c4ccc(OC)c(C(=O)Nc5c(F)cccc5F)c4)nc4ccccn34)n2)c(OC)cc1N1CCC(N2CCN(S(C)(=O)=O)CC2)CC1,0.49 °C
8,CNS(=O)(=O)Nc1nccc(Cc2c(C)c3ccc(Oc4ncccn4)cc3oc2=O)c1F,0.15 °C
9,CCn1c(=O)c(-c2cc[nH]n2)cc2c(C)nc(N)nc21,0.09 °C
10,"COc1cc(F)c(F)c(Nc2ccc(I)cc2F)c1NS(=O)(=O)C1(C[C@H](O)CO)CC1 [Refametinib (RDEA119, Bay 86-9766)]",0.41 °C
11,Cc1cc(C(=O)NOCCO)c(Nc2ccc(I)cc2F)n(C)c1=O,0.02 °C
12,O=C(c1cccc(Cl)c1F)N1CCN(Cc2cccc(Nc3nccs3)n2)CC1,0.38 °C
13,CC(C)n1nc(-c2ccc3oc(N)nc3c2)c2c(N)ncnc21,1.24 °C
14,C=CC(=O)Nc1cccc(Sc2nc(Nc3ccc(N4CCN(C)CC4)cc3)ncc2Cl)c1,2.86 °C
15,CC(C)n1ncnc1-c1cn2c(n1)-c1ccc(O[C@@H](C)C(N)=O)cc1OCC2,0.14 °C
16,Cc1ccc(NC(=O)c2ccc(CN3CCN(C)CC3)cc2)cc1Nc1nccc(-c2cccnc2)n1 [Imatinib (STI571)],0.26 °C
17,CCN(CC)CCCC(C)Nc1nc(C)cc(Nc2ccc3nc(C)cc(N)c3c2)n1 (stereo unspecified),0.33 °C
18,Cn1c(Nc2ccc(C(F)(F)F)cc2)nc2cc(Oc3ccnc(-c4ncc(C(F)(F)F)[nH]4)c3)ccc21,0.45 °C
19,Cc1c(NC(=O)c2ccc(C(C)(C)C)cc2)cccc1-c1cn(C)c(=O)c(Nc2ccc(C(=O)N3CCOCC3)cc2)n1,0.51 °C

row,Structure (SMILES),thermal shift delta Tm
1,CNC(=O)c1cccc(-c2ccc3c(N4CCOC[C@@H]4C)nc(N4CCOC[C@@H]4C)nc3n2)c1 [Vistusertib (AZD2014)],0.11 °C
2,CCS(=O)(=O)c1cccc(-c2cc(C(=O)NC3CCN(C)CC3)c(C)c3[nH]c4ncc(C)cc4c23)c1,3.82 °C
3,CCCCNc1ncc(C(=O)NCc2ccc(-n3ccnc3)cc2)c(NC2CCC(O)CC2)n1 (stereo unspecified),5.72 °C
4,C=C(C)[C@@H]1CC[C@]2(C)CC[C@]3(C)[C@H](CC[C@@H]4[C@@]5(C)CC[C@H](O)C(C)(C)[C@@H]5CC[C@]43C)[C@@H]12 [Lupeol],0.18 °C
5,O=C(O[C@@H]1Cc2c(O)cc(O)cc2O[C@@H]1c1cc(O)c(O)c(O)c1)c1cc(O)c(O)c(O)c1 [(-)-Epigallocatechin Gallate],0.05 °C
6,"CC[C@H](CO)Nc1nc(NCc2ccccc2)c2ncn(C(C)C)c2n1 [Roscovitine (Seliciclib,CYC202)]",-0.05 °C
7,COc1ccc([C@@H]2OC[C@H]3[C@@H]2CO[C@@H]3c2ccc(O[C@@H]3O[C@H](CO)[C@@H](O)[C@H](O)[C@H]3O)c(OC)c2)cc1OC [Forsythin],0.18 °C
8,COc1cc2c(Oc3ccc(NC(=O)C4(C(=O)Nc5ccc(F)cc5)CC4)cc3F)ccnc2cc1OCCCN1CCOCC1,0.69 °C
9,N#Cc1c(NC(=O)c2cccc3ccccc23)sc2c1CCCC2 [JNK Inhibitor IX],0.23 °C
10,C#Cc1cccc(Nc2ncnc3cc4c(cc23)OCCOCCOCCO4)c1 [Icotinib],0.45 °C
11,CN1CCN(Cc2ccc(NC(=O)Nc3ccc(Oc4ccnc(N)n4)cc3)cc2C(F)(F)F)CC1,0.06 °C
12,N[C@@H]1CCCN(c2c(/C=C3\SC(=O)NC3=O)cccc2-c2ccccc2)C1,0.47 °C
13,Cc1c[nH]c(/C=C2\C(=O)Nc3ccccc32)c1CCC(=O)O,0.79 °C
14,N=C(N)NC(=N)NCCc1ccccc1 [Phenformin HCl],0.15 °C
15,Cc1cc(C)c(/C=C2\C(=O)Nc3ccccc32)[nH]1 [Semaxanib (SU5416)],1.72 °C
16,Nc1nc(N)c2nc(-c3cccc(O)c3)c(-c3cccc(O)c3)nc2n1,1.44 °C
17,COc1cc(Nc2ncc3c(n2)-c2ccc(Cl)cc2C(c2c(F)cccc2OC)=NC3)ccc1C(=O)O [Alisertib (MLN8237)],-0.26 °C
18,O=C(Nc1cccnc1)c1cc(-c2ccnc(F)c2)ccc1OCc1ccccc1,0.39 °C
19,Nc1ncnc2n[nH]c(Nc3ccc(F)cc3)c12,3.38 °C

# System: LOC_OS03G50450-cb001
# Test: as above
# Conditions: 12.5 µM; protein concentration 2 µM
# Method in brief: as §1
row,Structure (SMILES),thermal shift delta Tm
1,Cc1cnc(-c2cnc(NCCNc3ccc(C#N)cn3)nc2-c2ccc(Cl)cc2Cl)[nH]1,-0.06 °C and 0.47 °C
2,CCN(CC)CCCCNc1ncc2cc(-c3cc(OC)cc(OC)c3)c(NC(=O)NC(C)(C)C)nc2n1,0.93 °C
3,Cn1cc(-c2ccc3nnc(C(F)(F)c4ccc5ncccc5c4)n3n2)cn1,0.07 °C
4,O=C(c1ccc(/C=C/c2n[nH]c3ccccc23)cc1)N1CCNCC1,4.25 °C
5,CN(C)C[C@@H]1CCn2cc(c3ccccc32)C2=C(C(=O)NC2=O)c2cn(c3ccccc23)CCO1,-0.45 °C
6,CC1=C(C(=O)Nc2ccc3[nH]ncc3c2)C(c2ccc(F)cc2)NC(=O)N1 (stereo unspecified),0.58 °C
7,CCc1cc(Nc2nccc(-c3c(-c4ccc(OC)c(C(=O)Nc5c(F)cccc5F)c4)nc4ccccn34)n2)c(OC)cc1N1CCC(N2CCN(S(C)(=O)=O)CC2)CC1,0.27 °C
8,CNS(=O)(=O)Nc1nccc(Cc2c(C)c3ccc(Oc4ncccn4)cc3oc2=O)c1F,0.4 °C
9,CCn1c(=O)c(-c2cc[nH]n2)cc2c(C)nc(N)nc21,0.05 °C
10,"COc1cc(F)c(F)c(Nc2ccc(I)cc2F)c1NS(=O)(=O)C1(C[C@H](O)CO)CC1 [Refametinib (RDEA119, Bay 86-9766)]",0.71 °C
11,Cc1cc(C(=O)NOCCO)c(Nc2ccc(I)cc2F)n(C)c1=O,1.11 °C
12,O=C(c1cccc(Cl)c1F)N1CCN(Cc2cccc(Nc3nccs3)n2)CC1,0.14 °C
13,CC(C)n1nc(-c2ccc3oc(N)nc3c2)c2c(N)ncnc21,0.47 °C
14,C=CC(=O)Nc1cccc(Sc2nc(Nc3ccc(N4CCN(C)CC4)cc3)ncc2Cl)c1,1.29 °C
15,CC(C)n1ncnc1-c1cn2c(n1)-c1ccc(O[C@@H](C)C(N)=O)cc1OCC2,0.37 °C
16,Cc1ccc(NC(=O)c2ccc(CN3CCN(C)CC3)cc2)cc1Nc1nccc(-c2cccnc2)n1 [Imatinib (STI571)],0.4 °C
17,CCN(CC)CCCC(C)Nc1nc(C)cc(Nc2ccc3nc(C)cc(N)c3c2)n1 (stereo unspecified),0.59 °C
18,Cn1c(Nc2ccc(C(F)(F)F)cc2)nc2cc(Oc3ccnc(-c4ncc(C(F)(F)F)[nH]4)c3)ccc21,1.16 °C
19,Cc1c(NC(=O)c2ccc(C(C)(C)C)cc2)cccc1-c1cn(C)c(=O)c(Nc2ccc(C(=O)N3CCOCC3)cc2)n1,0.69 °C

row,Structure (SMILES),thermal shift delta Tm
1,CNC(=O)c1cccc(-c2ccc3c(N4CCOC[C@@H]4C)nc(N4CCOC[C@@H]4C)nc3n2)c1 [Vistusertib (AZD2014)],0.09 °C
2,CCS(=O)(=O)c1cccc(-c2cc(C(=O)NC3CCN(C)CC3)c(C)c3[nH]c4ncc(C)cc4c23)c1,3.53 °C
3,CCCCNc1ncc(C(=O)NCc2ccc(-n3ccnc3)cc2)c(NC2CCC(O)CC2)n1 (stereo unspecified),1.85 °C
4,C=C(C)[C@@H]1CC[C@]2(C)CC[C@]3(C)[C@H](CC[C@@H]4[C@@]5(C)CC[C@H](O)C(C)(C)[C@@H]5CC[C@]43C)[C@@H]12 [Lupeol],0.36 °C
5,O=C(O[C@@H]1Cc2c(O)cc(O)cc2O[C@@H]1c1cc(O)c(O)c(O)c1)c1cc(O)c(O)c(O)c1 [(-)-Epigallocatechin Gallate],-0.27 °C
6,"CC[C@H](CO)Nc1nc(NCc2ccccc2)c2ncn(C(C)C)c2n1 [Roscovitine (Seliciclib,CYC202)]",0.28 °C
7,COc1ccc([C@@H]2OC[C@H]3[C@@H]2CO[C@@H]3c2ccc(O[C@@H]3O[C@H](CO)[C@@H](O)[C@H](O)[C@H]3O)c(OC)c2)cc1OC [Forsythin],0.11 °C
8,COc1cc2c(Oc3ccc(NC(=O)C4(C(=O)Nc5ccc(F)cc5)CC4)cc3F)ccnc2cc1OCCCN1CCOCC1,0.65 °C
9,N#Cc1c(NC(=O)c2cccc3ccccc23)sc2c1CCCC2 [JNK Inhibitor IX],0.19 °C
10,C#Cc1cccc(Nc2ncnc3cc4c(cc23)OCCOCCOCCO4)c1 [Icotinib],0.72 °C
11,CN1CCN(Cc2ccc(NC(=O)Nc3ccc(Oc4ccnc(N)n4)cc3)cc2C(F)(F)F)CC1,-0.31 °C
12,N[C@@H]1CCCN(c2c(/C=C3\SC(=O)NC3=O)cccc2-c2ccccc2)C1,0.53 °C
13,Cc1c[nH]c(/C=C2\C(=O)Nc3ccccc32)c1CCC(=O)O,4.67 °C
14,N=C(N)NC(=N)NCCc1ccccc1 [Phenformin HCl],0.26 °C
15,Cc1cc(C)c(/C=C2\C(=O)Nc3ccccc32)[nH]1 [Semaxanib (SU5416)],2.32 °C
16,Nc1nc(N)c2nc(-c3cccc(O)c3)c(-c3cccc(O)c3)nc2n1,0.33 °C
17,COc1cc(Nc2ncc3c(n2)-c2ccc(Cl)cc2C(c2c(F)cccc2OC)=NC3)ccc1C(=O)O [Alisertib (MLN8237)],-0.33 °C
18,O=C(Nc1cccnc1)c1cc(-c2ccnc(F)c2)ccc1OCc1ccccc1,0.36 °C
19,Nc1ncnc2n[nH]c(Nc3ccc(F)cc3)c12,0.1 °C
